Laboratory results taken from the supplement of paper PMC10849652.
Of roughly 8,800 targets only a part is listed; those with a hit were picked by preference. About 0.5% of all pairs of compound and target were hits.

What was measured:
Assay in all cases: log2 fold change, soluble protein after heating vs DMSO (PISA); higher = thermal stabilisation; K562 lysate, 10 uM; active = over 0.2 and 3.5 SD of the protein, either way, in both replicates (recomputed)
dasatinib = compound: Cc1nc(Nc2ncc(C(=O)Nc3c(C)cccc3Cl)s2)cc(N2CCN(CCO)CC2)n1 [dasatinib]
Method in brief: (§1)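 Thermal stability, expressed as log-two fold change relative to solvent controls, is given from duplicates. Crude K562 extract in PBS pH 7.4 with 1 mM MgCl2, at 1 mg/mL protein, was treated with 10 μM compound for 30 min and heated in aliquots for 3 min across 48°C-58°C. After pooling, adjustment to 0.5% NP-40 at 4°C and centrifugation at 21,000xg for 90 min, supernatant protein was measured by TMTpro 16plex LC-MS/MS with channel sums equalised.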

[1] = compound: Cn1cc(-c2ccc3c(c2)CCN3C(=O)Cc2cccc(C(F)(F)F)c2)c2c(N)ncnc21
Method in brief: as §1

quisinostat = compound: Cn1cc(CNCC2CCN(c3ncc(C(=O)NO)cn3)CC2)c2ccccc21 [quisinostat]
Method in brief: as §1

[2] = compound: NC(=O)Nc1cc(-c2cccc(F)c2)sc1C(=O)N[C@H]1CCCNC1
Method in brief: as §1

nilotinib = compound: Cc1cn(-c2cc(NC(=O)c3ccc(C)c(Nc4nccc(-c5cccnc5)n4)c3)cc(C(F)(F)F)c2)cn1 [nilotinib]
Method in brief: as §1

[3] = compound: Cc1nc(Nc2n[nH]c3c2CN(C(=O)N[C@H](CN(C)C)c2ccccc2)C3(C)C)c2sccc2n1
Method in brief: as §1

[4] = compound: Cc1ncc(-c2ccnc(Nc3ccc(S(C)(=O)=O)cc3)n2)n1C(C)C
Method in brief: as §1

tipifarnib = compound: Cn1cncc1[C@@](N)(c1ccc(Cl)cc1)c1ccc2c(c1)c(-c1cccc(Cl)c1)cc(=O)n2C [tipifarnib]
Method in brief: as §1

[5] = compound: NC(=O)c1cnc(N[C@@H]2CCCC[C@@H]2N)nc1Nc1cccc(-n2nccn2)c1
Method in brief: as §1

[6] = compound: NC1(c2ccc(-c3nc4ccn5c(=O)[nH]nc5c4cc3-c3ccccc3)cc2)CCC1
Method in brief: as §1

Measured: log2 fold change

PDIA4, A0A499FI48
inactive: dasatinib -0.004 | [1] 0.044 | quisinostat -0.02 | [2] 0.164

PCBP2 (UniProt F8VRH0)
inactive: nilotinib -0.221 | [3] -0.532 | [4] -0.063 | quisinostat 0.034 | tipifarnib -0.167 | [2] -0.059 | [5] 0.232 | [6] 0.003

PRIMPOL (UniProt Q96LW4)
Chain of UniProt Q96LW4 (Q96LW4 whole entry, looked up): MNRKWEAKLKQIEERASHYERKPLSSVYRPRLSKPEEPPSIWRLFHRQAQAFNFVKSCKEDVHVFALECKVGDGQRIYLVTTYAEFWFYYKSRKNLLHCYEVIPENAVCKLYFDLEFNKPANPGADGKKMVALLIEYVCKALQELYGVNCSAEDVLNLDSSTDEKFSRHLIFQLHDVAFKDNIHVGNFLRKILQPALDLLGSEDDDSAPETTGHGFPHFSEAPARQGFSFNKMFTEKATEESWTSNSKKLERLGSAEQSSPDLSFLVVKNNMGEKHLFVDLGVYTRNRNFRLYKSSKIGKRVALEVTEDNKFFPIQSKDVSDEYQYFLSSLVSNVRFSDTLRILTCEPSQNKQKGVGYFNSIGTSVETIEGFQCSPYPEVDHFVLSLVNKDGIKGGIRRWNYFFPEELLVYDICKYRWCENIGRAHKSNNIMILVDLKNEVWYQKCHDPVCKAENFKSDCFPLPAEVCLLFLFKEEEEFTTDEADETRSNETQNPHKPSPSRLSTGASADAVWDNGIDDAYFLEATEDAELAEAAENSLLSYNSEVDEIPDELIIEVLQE
inactive: nilotinib 0.112 | [3] -0.089 | dasatinib 0.034 | [4] -0.15 | [1] -0.037 | quisinostat -0.039 | tipifarnib 0.17 | [2] 0 | [6] -0.126
